# The sample as a whole holds a higher share of hits than the screen did.
# KDM5B inhibitor: inhibitors of human KDM5B histone demethylase; Q9UGL1; KDM5B demethylase, FDH-coupled NADH fluorescence (FDH is formaldehyde dehydrogenase); Potency, µM (doses to about 57.7 µM), actives largely listed as inhibitors; actives 2.6% (n = 220,000); AID 1347165; active = well fitted inhibition curve with a large enough effect; note: 0% is about no effect; nearly all actives have a fitted effect of over 70% in size
#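 KDM5BΔAP (200 nM final) in 50 mM HEPES pH 7.5, 0.01% Tween-20 was preincubated 10 min at RT with compound over a concentration range. Substrate mix (H3K4me3 12.5 µM, α-KG 25 µM, Fe²⁺, ascorbate, NAD⁺, FDH) was added, and NADH fluorescence change over 30 min gave dose-response curves.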
# * = called active by the depositor; i = inactive. Potency is the fitted concentration of half-maximal effect.
SMILES,KDM5B inhibitor
Cc1ccc(-c2nc3cc(C)c(C)cc3nc2-c2ccc(C)cc2)cc1,i
CN(C)c1cccc(C(=O)N2CCC3(CC2)N=C(c2cccc(Br)c2)NO3)c1,32µM*
O=C(NCCc1ccc(F)cc1)c1cc(-c2cccnc2)nc2ccccc12,i
O=C(c1ccc(C(F)(F)F)cc1)N1CCCN(C2CC2)CC1,i
COc1ccc(CCNC(=O)C2CCCN(c3ccc4nnc(C(F)(F)F)n4n3)C2)cc1 (stereo not drawn),i
CN1CC(=O)N(C2CCCNC2)Cc2c1ncnc2N(C)Cc1ccc(F)cc1 (stereo not drawn),22µM*
O=C(NCC1Cn2cccc2CN1Cc1ccccc1)NC1CCCCC1 (stereo not drawn),28µM*
O=C1CC2CCN(Cc3ccccc3)CC2CCN1 (stereo not drawn),i
CCc1ccc(NC(=O)N2CCC(OC3CCN(S(C)(=O)=O)CC3)CC2)cc1,i
COc1ccc(C2NC(=O)N(CC(=O)N3CCCCCC3)C3=C2C(=O)OC3)cc1 (stereo not drawn),i
O=C(Nc1nnc(SCc2ccccc2)s1)c1cc(=O)c2ccccc2o1,i
COc1ccccc1NC(=O)C(C)Sc1ncnc2ccccc12 (stereo not drawn),i
COCCNC(=O)CCc1ccc2c(c1)CN(C(=O)NC(C)C)CCO2,i
O=C(NCc1nnc2n1CCC2)Nc1ccccc1,i
O=C(c1ccccn1)N1CCC(N2CCCC2=O)CC1,i
Cc1ccc(-c2noc([C@@H]3Cc4nc[nH]c4CN3C(=O)c3ccc(F)cc3)n2)cc1,i
Cn1c(=O)c2c(nc(SCC(=O)Nc3ccccc3)n2CCCc2ccccc2)n(C)c1=O,i
Cc1ccc([S+](=O)([O-])c2nnn3c2nc(NC2CC2)c2ccccc23)cc1,i
Cc1nc(-c2cccc(NC(=O)N3CCCC3c3c(C)noc3C)c2)cs1 (stereo not drawn),i
COCCn1ccc2c(C3=CCOCC3)nc(-c3cccc(CO)c3)cc21,40µM*
CCc1cccc(C)c1NC(=O)Cn1nc(C(=O)O)c2ccccc2c1=O,i
Cc1ccc(CNC(=O)c2ccc3c(c2)n(Cc2ccccc2)c(=O)c2ccnn23)o1,32µM*
O=C(C1CCCN(C2CCN(c3ncccn3)CC2)C1)N1CCOCC1 (stereo not drawn),20µM*
CCc1noc(CN2CCN(c3cc(C)nc(C(C)C)n3)CC2)n1,i
CCc1noc(-c2ccn3c(CNC(=O)Cc4ccc(F)cc4)nnc3c2)n1,i
SMILES,KDM5B inhibitor
CCc1ccc2oc(C(=O)Oc3ccc(C#N)cc3)c(C)c2c1,i
O=C(NCCc1cccnc1)c1ccc(Cl)cc1,i
C=CCNC(=O)N[C@H]1C[C@H]2C(=O)Nc3ccc(/C=C/c4ccc(OC)cc4)cc3C(=O)N2C1,22µM*
Cc1ccc(N(C(C)C(=O)NCc2ccncc2)S(C)(=O)=O)cc1 (stereo not drawn),i
CCc1ccc(OCc2nnc(SCC(=O)C(C)(C)C)n2CC(C)C)cc1,i
COc1ccc2c(=O)c(-c3cnn(-c4ccccc4)c3)c(C(F)(F)F)oc2c1,i
CN(CC(=O)NC(N)=O)Cc1ccc(C(F)(F)F)cc1,i
O=C(NC1CCCN(c2cc(-c3ccc(Cl)cc3)[nH]n2)C1)c1cccs1 (stereo not drawn),i
O=C(Nc1cccc(C(F)(F)F)c1)C1=CCN(Cc2ccccc2F)CC1,i
Cc1ccc(NC(=O)CN(C)C(=O)c2cc3cc(C)ccc3nc2C)cc1,i
CC(C)c1nc2c(c(-c3ccc(O)cc3)n1)CN([S+](=O)([O-])c1cccc(C(F)(F)F)c1)CC2,i
COc1ccc2c(C)c(CC(=O)Nc3ccc(C(C)=O)cc3)c(=O)oc2c1OC,i
COc1ccc2nc3n(c2c1)[C@@H](CNC(=O)c1ccc(F)cc1)COC3,35µM*
O=C(c1noc(-c2ccc(F)cc2)n1)N1CCN(c2ccccc2F)CC1,32µM*
CC(=O)Nc1cccc(-c2cc(C3=CCOCC3)c3cncn3c2)c1,40µM*
COc1cccc(C(=O)N2CC(Oc3ccc(-c4noc(-c5ccccc5)n4)cc3)C2)c1,i
COc1ccc(NC(=O)c2ccc3c(c2)C2(CCCN(C)C2)CN3C)cc1 (stereo not drawn),i
CN1[C@@H](CCC(=O)NCc2ccccc2)CNC(=O)[C@@H]2[C@H]1CCN2Cc1ncc[nH]1,i
CN(C)C[C@@H]1CN(c2ccncn2)C[C@H]1NS(=O)(=O)Cc1cccc(F)c1,i
Cc1cccc(-c2nc(C#N)c(N3CCN(C(=O)c4ccc(F)cc4)CC3)o2)c1,i
CN(C)C[C@@H]1CN(c2ncccn2)C[C@H]1NC(=O)c1ccc(Cl)s1,28µM*
COc1ccc([S+](=O)([O-])c2nnn3c2nc(NCc2ccc(F)cc2)c2ccccc23)cc1,i
C/C(=C/C(=O)C(F)(F)F)N1CCN(c2ccccn2)CC1,i
O=C1NCc2ccccc2CC12CCN(Cc1ccnc3ccccc13)CC2,i

# Screening data deposited in PubChem by National Center for Advancing Translational Sciences (NCATS).
